# Shown is part of a subset that was picked to be rich in the strongest signals.
# B1: Gal 7 (Canis lupus) (protein)
# chain: MAGSSNVPHKTSLPEGIRVGTVMRIRGVVPNKAGRFYVNLLCGEAPGSEAALHFNPRLDESTVVFNTLEQGAWGREERGTGIPFQRGQPFDVLLIATDEGFKAVVGDSEYHHFRYRIPPARVRLLEVGGDLQLESVSVF
# Experiments:
# Experiment in all cases: glycan array binding signal (z-score within array); higher = stronger binding
# Settings in all cases: glycan notation: IUPAC condensed, linker removed
# [1] = target: Fuc(a1-2)Gal(b1-3)GlcNAc(b1-2)Man(a1-3)[Fuc(a1-2)Gal(b1-3)GlcNAc(b1-2)Man(a1-6)]Man(b1-4)GlcNAc(b1-4)[Fuc(a1-6)]GlcNAc
# Method in brief: (§1)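 The Consortium for Functional Glycomics database supplied 3228 glycan arrays, of which those lacking an available protein sequence were dropped. The binding signal, a within-array Z-score, was averaged across arrays of the same protein sequence and across linkers. Negative scores can be read as non-binding.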
# [2] = target: Fuc(a1-2)Gal(b1-3)GlcNAc(b1-3)GalNAc
# Method in brief: as §1
# [3] = target: Fuc(a1-2)Gal(b1-3)[Fuc(a1-4)]GlcNAc(b1-3)[Gal(b1-4)GlcNAc(b1-6)]Gal(b1-4)Glc
# Method in brief: as §1
# [4] = target: Fuc(a1-2)Gal(b1-4)GlcNAc(b1-3)Gal(b1-4)GlcNAc
# Method in brief: as §1
# [5] = target: Fuc(a1-2)Gal(b1-4)GlcNAc(b1-3)Gal(b1-4)GlcNAc(b1-3)Gal(b1-4)GlcNAc
# Method in brief: as §1
# [6] = target: Fuc(a1-2)Gal(b1-4)[Fuc(a1-3)]GlcNAc(b1-3)Gal(b1-4)[Fuc(a1-3)]GlcNAc(b1-3)Gal(b1-4)[Fuc(a1-3)]GlcNAc
# Method in brief: as §1
# [7] = target: Fuc(a1-2)[Gal(a1-3)]Gal(b1-4)GlcNAc(b1-2)Man(a1-3)[Fuc(a1-2)[Gal(a1-3)]Gal(b1-4)GlcNAc(b1-2)Man(a1-6)]Man(b1-4)GlcNAc(b1-4)[Fuc(a1-6)]GlcNAc
# Method in brief: as §1
# [8] = target: Fuc(a1-2)[Gal(a1-3)]Gal(b1-4)[Fuc(a1-3)]GlcNAc(b1-3)GalNAc
# Method in brief: as §1
# [9] = target: Fuc(a1-2)[GalNAc(a1-3)]Gal(b1-4)GlcNAc(b1-3)Gal(b1-4)GlcNAc
# Method in brief: as §1
# [10] = target: Fuc(a1-2)[GalNAc(a1-3)]Gal(b1-4)GlcNAc(b1-3)Gal(b1-4)GlcNAc(b1-3)Gal(b1-4)GlcNAc
# Method in brief: as §1
# Fuc(a1-3)GlcNAc = target: Fuc(a1-3)GlcNAc
# Method in brief: as §1
# Gal(b1-2)Gal = target: Gal(b1-2)Gal
# Method in brief: as §1
# [11] = target: Gal(b1-3)GalNAc(a1-3)[Fuc(a1-2)]Gal(b1-4)Glc
# Method in brief: as §1
# [12] = target: Gal(b1-3)GlcNAc(b1-2)Man(a1-3)[Gal(b1-3)GlcNAc(b1-2)Man(a1-6)]Man(b1-4)GlcNAc(b1-4)GlcNAc
# Method in brief: as §1
# [13] = target: Gal(b1-3)[Fuc(a1-4)]GlcNAc(b1-2)Man(a1-3)[Gal(b1-3)[Fuc(a1-4)]GlcNAc(b1-2)Man(a1-6)]Man(b1-4)GlcNAc(b1-4)GlcNAc
# Method in brief: as §1
# [14] = target: Gal(b1-3)[Fuc(a1-4)]GlcNAc(b1-2)Man(a1-3)[Gal(b1-3)[Fuc(a1-4)]GlcNAc(b1-2)Man(a1-6)]Man(b1-4)GlcNAc(b1-4)[Fuc(a1-6)]GlcNAc
# Method in brief: as §1
# [15] = target: Gal(b1-4)GlcNAc(b1-3)Gal(b1-4)GlcNAc(b1-3)Gal(b1-4)GlcNAc
# Method in brief: as §1
# [16] = target: Gal(b1-4)GlcNAc(b1-6)Gal(b1-4)GlcNAc
# Method in brief: as §1
# Gal4S(b1-4)GlcNAc = target: Gal4S(b1-4)GlcNAc
# Method in brief: as §1
# Gal6S(b1-4)Glc = target: Gal6S(b1-4)Glc
# Method in brief: as §1
# Gal6S(b1-4)GlcNAc = target: Gal6S(b1-4)GlcNAc
# Method in brief: as §1
# [17] = target: GlcNAc(b1-2)Man(a1-3)[GlcNAc(b1-4)][GlcNAc(b1-2)Man(a1-6)]Man(b1-4)GlcNAc(b1-4)GlcNAc
# Method in brief: as §1
# [18] = target: Neu5Ac(a2-3)Gal(b1-3)GlcNAc(b1-3)GalNAc
# Method in brief: as §1
# [19] = target: Neu5Ac(a2-6)Gal(b1-4)GlcNAc(b1-2)Man(a1-3)[Gal(b1-4)GlcNAc(b1-2)Man(a1-6)]Man(b1-4)GlcNAc(b1-4)GlcNAc
# Method in brief: as §1
# [20] = target: Neu5Ac(a2-6)Gal(b1-4)GlcNAc(b1-2)Man(a1-6)[Man(a1-3)]Man(b1-4)GlcNAc(b1-4)GlcNAc
# Method in brief: as §1
# [21] = target: Neu5Ac(a2-6)Gal(b1-4)GlcNAc(b1-3)Gal(b1-3)GlcNAc
# Method in brief: as §1
# [22] = target: Neu5Ac(a2-6)Gal(b1-4)GlcNAc(b1-3)Gal(b1-4)GlcNAc(b1-3)Gal(b1-4)GlcNAc
# Method in brief: as §1
# [23] = target: Neu5Gc(a2-3)Gal(b1-4)GlcNAc
# Method in brief: as §1
binder,measurement,setting,value
B1,glycan array binding signal (z-score),[1],-0.169
same,glycan array binding signal (z-score),[2],-0.187
same,glycan array binding signal (z-score),[3],-0.135
same,glycan array binding signal (z-score),[4],9.85
same,glycan array binding signal (z-score),[5],8.28
same,glycan array binding signal (z-score),[6],5.78
same,glycan array binding signal (z-score),[7],1.25
same,glycan array binding signal (z-score),[8],-0.16
same,glycan array binding signal (z-score),[9],3.55
same,glycan array binding signal (z-score),[10],2.59
same,glycan array binding signal (z-score),Fuc(a1-3)GlcNAc,-0.217
same,glycan array binding signal (z-score),Gal(b1-2)Gal,-0.214
same,glycan array binding signal (z-score),[11],0.252
same,glycan array binding signal (z-score),[12],-0.08
same,glycan array binding signal (z-score),[13],-0.166
same,glycan array binding signal (z-score),[14],-0.199
same,glycan array binding signal (z-score),[15],3.2
same,glycan array binding signal (z-score),[16],-0.206
same,glycan array binding signal (z-score),Gal4S(b1-4)GlcNAc,-0.2
same,glycan array binding signal (z-score),Gal6S(b1-4)Glc,-0.204
same,glycan array binding signal (z-score),Gal6S(b1-4)GlcNAc,-0.195
same,glycan array binding signal (z-score),[17],-0.186
same,glycan array binding signal (z-score),[18],-0.22
same,glycan array binding signal (z-score),[19],-0.212
same,glycan array binding signal (z-score),[20],-0.212
same,glycan array binding signal (z-score),[21],3.85
same,glycan array binding signal (z-score),[22],3.5
same,glycan array binding signal (z-score),[23],-0.217
